# Results from patent publication US5652105, “Substrate for detection of mammalian 5-C-DNA methyltransferase” (Health Research, Inc.).
# Biological target: DNA 5-C-methyltransferase (murine, Friend erythroleukemia cells) (Mus musculus, UniProt P13864 P13864:1-1620)
# Test: same rate as unmethylated A
# Conditions: protein: extract; tags: 0.3 M NaCl nuclear extract, 100,000 x g supernatant; single approx. 190 kDa species forming covalent complexes; homodimer, no analogous stem-loop; ssDNA; 5mC at 7
# DNA 5-C-methyltransferase (murine, Friend erythroleukemia cells), sequence (P13864 whole entry, one chain of several): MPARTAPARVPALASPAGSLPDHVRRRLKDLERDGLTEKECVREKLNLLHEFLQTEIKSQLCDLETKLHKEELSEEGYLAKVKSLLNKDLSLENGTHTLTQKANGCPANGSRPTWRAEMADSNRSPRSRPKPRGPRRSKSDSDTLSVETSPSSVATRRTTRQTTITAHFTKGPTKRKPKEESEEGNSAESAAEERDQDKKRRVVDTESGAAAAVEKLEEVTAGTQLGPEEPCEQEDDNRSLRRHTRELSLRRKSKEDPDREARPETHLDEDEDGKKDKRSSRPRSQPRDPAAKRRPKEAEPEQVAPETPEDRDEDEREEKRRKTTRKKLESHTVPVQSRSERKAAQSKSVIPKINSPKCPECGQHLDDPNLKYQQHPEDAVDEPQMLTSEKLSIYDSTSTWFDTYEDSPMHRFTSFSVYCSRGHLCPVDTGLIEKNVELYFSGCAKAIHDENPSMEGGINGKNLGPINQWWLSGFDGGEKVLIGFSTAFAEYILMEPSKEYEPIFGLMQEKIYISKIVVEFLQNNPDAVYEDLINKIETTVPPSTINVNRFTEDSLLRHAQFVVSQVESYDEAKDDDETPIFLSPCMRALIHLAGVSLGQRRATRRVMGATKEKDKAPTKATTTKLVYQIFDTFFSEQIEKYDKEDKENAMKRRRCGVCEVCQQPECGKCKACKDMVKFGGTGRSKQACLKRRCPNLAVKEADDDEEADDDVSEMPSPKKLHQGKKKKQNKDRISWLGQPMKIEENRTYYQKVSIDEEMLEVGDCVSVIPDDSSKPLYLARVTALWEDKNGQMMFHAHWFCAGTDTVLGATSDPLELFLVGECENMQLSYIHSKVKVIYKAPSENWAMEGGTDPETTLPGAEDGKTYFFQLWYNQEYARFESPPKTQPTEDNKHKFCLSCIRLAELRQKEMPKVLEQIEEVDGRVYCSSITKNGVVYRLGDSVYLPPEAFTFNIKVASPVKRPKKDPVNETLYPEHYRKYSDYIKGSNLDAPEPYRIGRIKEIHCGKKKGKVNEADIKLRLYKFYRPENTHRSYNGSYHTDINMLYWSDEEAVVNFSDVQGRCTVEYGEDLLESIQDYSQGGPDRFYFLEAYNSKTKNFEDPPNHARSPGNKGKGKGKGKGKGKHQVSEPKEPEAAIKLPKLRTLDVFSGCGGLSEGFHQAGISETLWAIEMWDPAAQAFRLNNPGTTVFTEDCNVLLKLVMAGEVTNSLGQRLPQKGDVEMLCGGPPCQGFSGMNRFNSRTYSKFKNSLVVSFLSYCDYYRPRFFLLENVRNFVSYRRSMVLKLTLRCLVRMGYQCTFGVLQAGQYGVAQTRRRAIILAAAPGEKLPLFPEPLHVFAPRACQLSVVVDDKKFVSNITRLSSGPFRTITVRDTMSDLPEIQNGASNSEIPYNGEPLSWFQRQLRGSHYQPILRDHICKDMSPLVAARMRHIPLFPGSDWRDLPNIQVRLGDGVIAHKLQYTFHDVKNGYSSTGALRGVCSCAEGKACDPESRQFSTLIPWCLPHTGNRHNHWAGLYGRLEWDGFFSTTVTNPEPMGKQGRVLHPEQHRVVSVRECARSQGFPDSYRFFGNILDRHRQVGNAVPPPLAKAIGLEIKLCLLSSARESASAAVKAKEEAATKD
sequence,measurement,value
ATTGCGCTACTCGGATCCGGCCAT,binding signal,1 relative to A
